This passage reports growth results from PubChem BioAssay (NCI).

This is part of a sample that, as a whole, favours compounds with a hit. Of some 83,000 tested, about 20% had one in any assay.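 Values shown are percent growth following 48 h exposure of cells in 96-well plates to a single concentration of compound; below 10 was considered active.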 Unmarked numbers belong to inactive results. Activity calls are given as the source filed them.

Experiment in all cases: NCI-60 one-dose screen, 48 h (100 = growth as untreated, 0 = no growth, -100 = all killed)
Conditions in all cases: 10 µM unless noted

In experiment [1] the test system is NCI-H23 lung.
For experiment [2], the system named is NCI-H226 lung.
Experiment [3] concerns NCI-H322M lung.
Experiment [4] has as its system HOP-62 NSCLC.
The subject of experiment [5] is NCI-H460 lung.
Experiment [6] relates to HOP-92 NSCLC.
In experiment [7] the test system is NCI-H522 lung.
For experiment [8], the system named is A549/ATCC NSCLC.
Experiment [9] has as its system 786-0 renal.
Experiment [10] has as its system DU-145 prostate.
For experiment [11], the system named is K-562 leukemia.
Experiment [12] deals with MALME-3M melanoma.
For experiment [13], the system named is MDA-MB-231 breast.
The subject of experiment [14] is RXF 393 renal.
The subject of experiment [15] is SF-268 CNS.
Experiment [16] has as its system SF-295 CNS.
Experiment [17] concerns SF-539 CNS.
In experiment [18] the test system is UACC-257 melanoma.
For experiment [19], the system named is M14 melanoma.
The subject of experiment [20] is COLO 205 colon.

For `CCOC(=O)C1=CCC(n2cc(F)c(=O)[nH]c2=O)O1` (stereo not drawn), the growth in [1] was 101%; in experiment [2] it was 103%; in experiment [3], 127%; in experiment [4] it was 122%; in experiment [5], 97.8%; in experiment [6], 107%. The growth is 112% in experiment [7]; 102% in experiment [8]; 107% in experiment [9]; 97.6% in [10]; 108% in experiment [11]; 112% in [12]. In addition, the growth in experiment [13] is 115%; in experiment [14], 171%; in [15] it was 101%; in [16], 114%; in experiment [17], 100%; in experiment [18], 99.7%. In addition, the growth in experiment [19] was 97.8%.
`C#Cc1cccc(Nc2nc(Cl)nc3cc(NC(=O)CCl)ccc23)c1`: the growth in [1] was -73.9% (active); in experiment [2], -49.4% (active); in experiment [3], -73.1% (active); in [4] it was -77% (active); in experiment [5], -58.9% (active); in experiment [7] it was -69.1% (active). The growth in [8] is 13.1%; in experiment [9], -83.6% (active); in [20], -70.5% (active); in [10], -93.5% (active); in experiment [11] it was -36.2% (active); in [12], -83.3% (active). The growth in [13] was -73% (active); in [14] it was -94.2% (active); in [15] it was -52.2% (active); in [16], -86.9% (active); in [17], -96.5% (active); in experiment [18], -53.9% (active). The growth in experiment [19] was -52.2% (active).
`C#CC#CC#CC#CC#CC#CC#CC#CC[C@@H]1OC[C@H](COC(=O)O[C@@H](C(=O)O[C@H]2C[C@@]3(O)[C@@H](OC(=O)c4ccccc4)[C@@H]4[C@]5(OC(C)=O)CO[C@@H]5C[C@H](O)[C@@]4(C)C(=O)[C@H](OC(C)=O)C(=C2C)C3(C)C)[C@@H](NC(=O)c2ccccc2)c2ccccc2)O1`: the growth is 34.5% in experiment [1]; 57.6% in [2]; 35.9% in experiment [3]; 55% in experiment [4]; 10.6% in experiment [5]; 48.6% in experiment [7]. The growth in experiment [8] was 36.7%; in experiment [9], 72.9%; in [20], 18.7%; in experiment [10] it was 24.4%; in [11], 15.8%; in experiment [12], 43.7%. The growth in [13] was 45.3%; in experiment [14], 22.7%; in experiment [15], 51.7%; in experiment [16], 25.3%; in [17] it was 30.2%; in experiment [18], 55.7%. In experiment [19], the growth is 18.6%.
On to `COc1cc(C2CC(c3cccc(Nc4ccncc4)c3)=Nc3c(N)ncnc3N2)cc(OC)c1OC` (stereo not drawn), for which the growth in experiment [1] is 95.5%; in experiment [2], 89%; in [3], 92.2%; in [4] it was 86.7%; in experiment [5] it was 95.9%; in [7] it was 82.1%. Further, the growth in experiment [8] is 84%; in experiment [9], 95.9%; in [20], 96.6%; in [10], 88.3%; in [11], 29.3%; in experiment [12] it was 83.7%. The growth was 91% in experiment [13]; 94.2% in [14]; 79% in [15]; 95.5% in [16]; 94.8% in experiment [17]; 88.2% in experiment [18]. The growth in experiment [19] was 90.7%.
In the case of `CCCN1C2CCC1/C(=C\c1ccc(OC)cc1)C(=O)/C2=C/c1ccc(OC)cc1`, the growth in experiment [1] is 67.5%; in experiment [2], 71.5%; in experiment [3], 92%; in experiment [4] it was 89.1%; in experiment [5], 76.9%; in [6], 58.1%. For the same compound, the growth was 51.2% in [7]; 72.6% in experiment [8]; 85.2% in experiment [9]; 90% in experiment [10]; 35.6% in [11]; 57.5% in [12]. The growth in [13] is 74.9%; in [14] it was 92.4%; in [15] it was 83.9%; in experiment [16], 76.7%; in [17], 105%; in experiment [18], 44.4%. For the same compound, the growth in experiment [19] was 62.1%.
Consider `COC(=O)c1c(C(=O)OC)c2ccc3c4ncccc4ccc3n2c1C(=O)c1ccc(C)cc1`, for which the growth in experiment [1] is 101%; in experiment [2] it was 96.6%; in experiment [3], 90.7%; in experiment [4], 76.7%; in experiment [5] it was 101%; in [6], 91.7%. Besides, the growth in experiment [7] was 68%; in experiment [8] it was 83.2%; in experiment [9], 91%; in [10] it was 98.7%; in experiment [11] it was 85.8%; in [12] it was 89.7%. The growth is 84.1% in [13]; 106% in [14]; 98.5% in experiment [15]; 87.7% in experiment [16]; 97.6% in [17]; 95.2% in experiment [18]. Further, the growth in experiment [19] was 90.1%.
Take `COc1ccc(-c2nc(SCCC(C)C)nc(N/N=C(/C)c3ccc(N)cc3)c2C#N)cc1`: the growth in experiment [1] is 92.9%; in experiment [2], 88.9%; in experiment [3], 86%; in experiment [4], 89.9%; in experiment [5], 101%; in experiment [7], 90.6%. In addition, the growth in experiment [8] was 98.4%; in [9] it was 97.9%; in experiment [20], 109%; in experiment [10], 97.1%; in experiment [11], 94.3%; in experiment [12], 104%. The growth in [13] is 82.3%; in experiment [14], 86.2%; in experiment [15] it was 92%; in [16] it was 102%; in [17], 87.9%; in experiment [18] it was 102%. Moreover, the growth in experiment [19] was 111%.
